In PubChem BioAssay (Tox21):
Inconclusive results are not listed. Calls of active or inactive are those of the source. Unless noted, calls follow the shape of the dose curve; as a rule, active = well fitted curve in the direction sought with a large enough effect in the repeat runs; inconclusive = weak or mixed curves; inactive = no such curve, though single readings can be large; an effect the other way counts as inactive or inconclusive.

Experiments:
[1] = biological target: Peroxisome proliferator-activated receptor delta (Homo sapiens) (UniProt Q03181); assay: qHTS assay to identify small molecule agonists of the peroxisome proliferator-activated receptor delta (PPARd) signaling pathway (AID 743212; calls by dose curve;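 also: HEK293H cells with PPARd UAS beta-lactamase reporter GeneBLAzer system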)
Sequence of Peroxisome proliferator-activated receptor delta (Homo sapiens) (Q03181 whole entry, looked up): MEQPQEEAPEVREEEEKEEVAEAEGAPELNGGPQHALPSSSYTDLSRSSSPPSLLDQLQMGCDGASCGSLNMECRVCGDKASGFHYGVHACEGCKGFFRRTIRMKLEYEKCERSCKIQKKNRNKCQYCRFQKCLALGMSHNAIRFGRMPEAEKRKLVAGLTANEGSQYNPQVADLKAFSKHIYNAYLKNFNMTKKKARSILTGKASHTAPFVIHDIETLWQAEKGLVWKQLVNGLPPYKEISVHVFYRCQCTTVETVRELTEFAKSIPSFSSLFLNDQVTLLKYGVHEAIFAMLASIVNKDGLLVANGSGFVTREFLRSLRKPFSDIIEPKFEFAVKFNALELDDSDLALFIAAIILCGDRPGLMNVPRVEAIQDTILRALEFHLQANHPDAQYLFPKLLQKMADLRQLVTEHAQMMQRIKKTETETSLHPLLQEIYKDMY
Method in brief: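 Steps: seed PPARd-bla HEK293H cells; incubate 5 h, 37 C, 5% CO2; add compounds in DMSO; incubate, 37 C; add LiveBLAzer B/G FRET substrate; hold 2 h at room temperature; measure fluorescence.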

[2] = qHTS assay to identify small molecule antagonists of the peroxisome proliferator-activated receptor delta (PPARd) signaling pathway - cell viability counter screen (AID 743213); also: nearly all actives have a fitted effect of over 50% in size
Method in brief: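 Agonist-stimulated (L165041, 300 nM final) HEK293H PPARd UAS-bla cells are exposed to compounds for 17 h at 37 C, and ATP-based luminescence (CellTiter-Glo) from the same wells reports cytotoxicity.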

[3] = biological target: Peroxisome proliferator-activated receptor delta (Homo sapiens) (UniProt Q03181); assay: qHTS assay to identify small molecule antagonists of the peroxisome proliferator-activated receptor delta (PPARd) signaling pathway (AID 743215; active = well fitted inhibition curve with a large enough effect in the signal ratio in the repeat runs, not every such curve was filed as active; the % refers to the signal ratio; also: series mostly up to about 62 µM)
Method in brief: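 Here, a reporter line (HEK293H, beta-lactamase under a UAS) measures PPARd signaling. Compounds are tested against agonist L165041 at 300 nM final concentration over 17 h at 37 C, with fluorescence read after substrate.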

[4] = qHTS assay to identify small molecule antagonists of the farnesoid-X-receptor (FXR) signaling pathway - cell viability counter screen (AID 743221; active = well fitted cell-killing curve with a large enough effect in the repeat runs, not every such curve was filed as active; also: nearly all actives have a fitted effect of over 50% in size)
Method in brief: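 HEK 293T FXR-bla cells, 5 h pre-incubation; compound + CDCA 50 uM final, 16 h, 37 C; beta-lactamase FRET read first, then CellTiter-Glo luminescence, 30 min RT.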

[5] = biological target: Vitamin D3 receptor (Homo sapiens) (UniProt P11473); assay: qHTS assay to identify small molecule antagonists of the vitamin D receptor (VDR) signaling pathway (AID 743223; active = well fitted inhibition curve with a large enough effect in the signal ratio in the repeat runs, not every such curve was filed as active; the % refers to the signal ratio)
Sequence of Vitamin D3 receptor (Homo sapiens) (P11473 whole entry, looked up): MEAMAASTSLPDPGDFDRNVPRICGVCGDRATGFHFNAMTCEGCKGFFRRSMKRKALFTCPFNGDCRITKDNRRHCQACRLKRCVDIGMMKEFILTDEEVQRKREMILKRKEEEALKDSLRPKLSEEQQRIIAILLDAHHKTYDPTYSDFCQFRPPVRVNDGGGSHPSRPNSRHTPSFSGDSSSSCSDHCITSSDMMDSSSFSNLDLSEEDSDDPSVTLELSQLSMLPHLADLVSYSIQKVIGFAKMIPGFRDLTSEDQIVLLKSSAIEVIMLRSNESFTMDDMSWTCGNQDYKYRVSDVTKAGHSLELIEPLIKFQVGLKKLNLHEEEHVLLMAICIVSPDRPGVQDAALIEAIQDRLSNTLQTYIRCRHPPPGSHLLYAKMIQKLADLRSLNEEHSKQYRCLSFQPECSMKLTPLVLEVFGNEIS
Method in brief: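 Beta-lactamase reporter read-out: FRET substrate fluorescence after 2 h at room temperature, following 16 h exposure of VDR-bla cells to test compound plus 3 nM (final) 1alpha,25-dihydroxyvitamin D3 agonist at 37C.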

[6] = qHTS assay to identify small molecule agonists of the vitamin D receptor (VDR) signaling pathway - cell viability counter screen (AID 743224); also: series mostly up to about 63 µM; nearly all actives have a fitted effect of over 50% in size
Method in brief: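 CellTiter-Glo viability readout on VDR-bla cells, measured after 16 h of compound treatment at 37C in the same wells.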

[7] = qHTS assay to identify small molecule antagonists of the vitamin D receptor (VDR) signaling pathway - cell viability counter screen (AID 743225); also: nearly all actives have a fitted effect of over 50% in size
Method in brief: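 Viability counter screen run in the same wells as the beta-lactamase reporter assay: HEK 293T VDR-UAS-bla cells, 16 h compound exposure at 37C with 3 nM (final) 1-alpha,25-dihydroxyvitamin D3. CellTiter-Glo luminescence, 30 min, room temperature.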

[8] = qHTS assay to identify small molecule agonists of the NFkB signaling pathway (AID 1159509; active = well fitted curve in the direction sought with a large enough effect in the signal ratio in the repeat runs, not every such curve was filed as active; the % refers to the signal ratio; also: series mostly up to about 61 µM)
Method in brief: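 Readout: FRET fluorescence, 405 nm excitation, 460/530 nm emission; beta-lactamase expression disrupts FRET. Cells: ME-180 stably carrying NF-kB-driven bla reporter. Compound exposure 5 hr, 37 C, 5% CO2.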

[9] = qHTS assay to identify small molecule agonists of the endoplasmic reticulum stress response signaling pathway (AID 1159516; active = well fitted activation curve with a large enough effect in the signal ratio in the repeat runs, not every such curve was filed as active; the % refers to the signal ratio)
Method in brief: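 Fluorescence at 460 and 530 nm (405 nm excitation) reports beta-lactamase from an ER stress response element in HeLa cells treated 5 hr at 37 C.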

[10] = qHTS assay to identify small molecule antagonists of the retinoid-related orphan receptor gamma (ROR-gamma) signaling pathway - cell viability counter screen (AID 1159520); also: nearly all actives have a fitted effect of over 50% in size
Method in brief: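 Cytotoxicity was read from cellular ATP (CellTiter-Glo luminescence) after 16 hr at 37 C with 1 uM doxycycline induction. The inducer was added 2 hr after compound transfer to Tet-on ROR gamma CHO cells.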

[11] = biological target: Nuclear receptor ROR-gamma (Homo sapiens) (UniProt P51449); assay: qHTS assay to identify small molecule antagonists of the retinoid-related orphan receptor gamma (ROR-gamma) signaling pathway (AID 1159521)
Method in brief: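 Luminescence readout (ONE-Glo, 30 min RT) after 16 h doxycycline induction; loss of signal scored as antagonism. CHO cells with TET-inducible RORγ and RORE-LUC reporter; compounds added 2 h before 1 uM final doxycycline.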

[12] = qHTS assay to identify small molecule agonists of the AP-1 signaling pathway - cell viability counter screen (AID 1159525; calls by dose curve; also: nearly all actives have a fitted effect of over 55% in size)
Method in brief: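 Intracellular ATP by Cell Titer Glo luminescence (30 min, RT) in the same ME-180 AP-1-bla wells after the 5 h compound exposure at 37 °C. Normalised to tetra n-octyl ammonium bromide and DMSO controls.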

[13] = qHTS assay to identify small molecule agonists of the AP-1 signaling pathway (AID 1159526; calls by dose curve)
[14] = biological target: Retinoic acid receptor RXR-alpha (Homo sapiens) (UniProt P19793); assay: qHTS assay to identify small molecule agonists of the RXR signaling pathway (AID 1159527; calls by dose curve; also: nearly all actives have a fitted effect of over 35% in size)
Sequence of Retinoic acid receptor RXR-alpha (Homo sapiens) (P19793 whole entry, looked up): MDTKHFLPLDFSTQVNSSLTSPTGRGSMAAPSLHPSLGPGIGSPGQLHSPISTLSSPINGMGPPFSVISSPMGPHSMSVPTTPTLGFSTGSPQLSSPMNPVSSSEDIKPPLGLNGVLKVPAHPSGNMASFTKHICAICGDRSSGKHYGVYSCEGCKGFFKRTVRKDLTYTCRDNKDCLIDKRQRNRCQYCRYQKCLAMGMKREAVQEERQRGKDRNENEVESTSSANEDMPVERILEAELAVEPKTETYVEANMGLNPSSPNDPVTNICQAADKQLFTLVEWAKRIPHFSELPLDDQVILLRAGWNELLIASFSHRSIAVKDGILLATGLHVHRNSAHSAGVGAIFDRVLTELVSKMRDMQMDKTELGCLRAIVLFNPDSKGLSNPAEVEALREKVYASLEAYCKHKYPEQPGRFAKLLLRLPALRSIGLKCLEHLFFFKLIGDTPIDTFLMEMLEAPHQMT
Method in brief: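 Agonist mode; 9-cis retinoic acid positive control. HEK 293T UAS-bla reporter cells, 2% charcoal-stripped FBS, 16 hr compound exposure at 37 C/5% CO2. LiveBLAzer B/G FRET substrate 2 hr RT; ex 405, em 460/530 nm.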

[15] = qHTS assay to identify small molecule agonists of the farnesoid-X-receptor (FXR) signaling pathway - cell viability counter screen (AID 743218); also: nearly all actives have a fitted effect of over 45% in size
Method in brief: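 Quantitative HTS counter screen measuring ATP-based viability via CellTiter-Glo luminescence in HEK 293T cells carrying a UAS-driven beta-lactamase reporter, after 16 h compound exposure at 37 C.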

[16] = biological target: Vitamin D3 receptor (Homo sapiens) (UniProt P11473); assay: qHTS assay to identify small molecule agonists of the vitamin D receptor (VDR) signaling pathway (AID 743222; calls by dose curve)
Method in brief: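 Tox21 cell reporter format: VDR-bla line, 16 h compound exposure in 5% CO2 at 37C, then fluorescence intensity after 2 h with LiveBLAzer B/G FRET substrate.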

[17] = qHTS assay to identify small molecule agonists of the endoplasmic reticulum stress response signaling pathway - cell viability counter screen (AID 1159517; calls by dose curve)
Method in brief: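 After overnight attachment, ESRE-bla HeLa cells were treated with Tox21 library compounds for 5 hr. CellTiter-Glo luminescence, read 30 min post-addition at room temperature, reported viability.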

[18] = biological target: Bile acid receptor (Homo sapiens) (UniProt Q96RI1); assay: qHTS assay to identify small molecule antagonists of the farnesoid-X-receptor (FXR) signaling pathway (AID 743217; active = well fitted inhibition curve with a large enough effect in the signal ratio in the repeat runs, not every such curve was filed as active; the % refers to the signal ratio)
Sequence of Bile acid receptor (Homo sapiens) (Q96RI1 whole entry, looked up): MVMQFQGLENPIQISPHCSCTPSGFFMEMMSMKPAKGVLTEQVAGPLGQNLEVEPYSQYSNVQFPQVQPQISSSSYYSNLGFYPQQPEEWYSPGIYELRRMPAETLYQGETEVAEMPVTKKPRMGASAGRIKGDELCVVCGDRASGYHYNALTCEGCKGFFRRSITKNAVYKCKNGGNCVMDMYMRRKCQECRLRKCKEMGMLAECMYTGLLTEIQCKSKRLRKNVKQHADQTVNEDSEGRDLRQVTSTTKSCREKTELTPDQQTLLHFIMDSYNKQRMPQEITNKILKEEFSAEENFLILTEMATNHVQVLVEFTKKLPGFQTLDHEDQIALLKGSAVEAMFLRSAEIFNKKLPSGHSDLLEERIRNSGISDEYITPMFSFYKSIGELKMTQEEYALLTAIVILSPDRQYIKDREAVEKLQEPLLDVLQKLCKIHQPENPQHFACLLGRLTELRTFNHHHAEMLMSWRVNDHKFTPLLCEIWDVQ
Method in brief: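 Test compounds are pin-transferred onto FXR-bla HEK 293T cells, then chenodeoxycholic acid is added at 50 uM final. After 16 h at 37 °C, LiveBLAzer B/G substrate is applied for 2 h at room temperature and fluorescence read.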

[19] = biological target: Bile acid receptor (Homo sapiens) (UniProt Q96RI1); assay: qHTS assay to identify small molecule agonists of the farnesoid-X-receptor (FXR) signaling pathway (AID 743220; active = well fitted activation curve with a large enough effect in the signal ratio in the repeat runs, not every such curve was filed as active; the % refers to the signal ratio)
Method in brief: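 FXR-UAS-bla HEK 293T cells carrying a UAS-driven beta-lactamase reporter were plated for 5 h at 37C/5% CO2, then exposed to DMSO-dissolved Tox21 10K compounds for 16 h at 37C. A LiveBLAzer B/G FRET substrate was loaded for 2 h at room temperature before fluorescence reading.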

Measured: Potency

CN[C@@H]1[C@@H](O)[C@@H](O[C@@H]2[C@H](O)[C@H](O[C@H]3OC(CN)=CC[C@H]3N)[C@@H](N)C[C@H]2N)OCC1(C)O (some centres not stated)
not listed: [15] | [16] | [17] | [18] | [19]
inactive: all other assays above

CCNC(=O)/C=C/c1cccc(Br)c1
not listed: [18] | [19]
inactive: all other assays above

O=P(O)(O)OCC(O)CO (configuration not stated)
not listed: [1] | [4] | [5] | [14] | [16]
inactive: all other assays above

C=CCOC(=O)c1ccc(C(=O)OCC=C)c(C(=O)OCC=C)c1
not listed: [9] | [15] | [18] | [19]
inactive: all other assays above

O=C(COCCOCCOCC(=O)Nc1c(I)cc(I)c(C(=O)O)c1I)Nc1c(I)cc(I)c(C(=O)O)c1I
not listed: [2] | [5] | [11] | [16] | [17] | [18] | [19]
inactive: all other assays above

Cc1ncc([N+](=O)[O-])n1CC(O)CCl (configuration not stated)
not listed: [1] | [3] | [9] | [15]
inactive: all other assays above

FC(F)(F)/C(=N\OCC1OCCO1)c1ccc(Cl)cc1
not listed: [1] | [3] | [18] | [19]
inactive: all other assays above

CCOC(=O)CC(CC(=O)OCC)(OC(C)=O)C(=O)OCC
not listed: [1] | [3] | [19]
inactive: all other assays above

O=C(/C=C/c1ccccc1)NCCO
not listed: [18] | [19]
inactive: all other assays above

CCCOC(=O)CCCCC(=O)OCCC
not listed: [3] | [5] | [14] | [15] | [17] | [18] | [19]
inactive: all other assays above

CCC(C)(CCC(C)C)C(=O)[O-].CCC(C)(CCC(C)C)C(=O)[O-].[Zn+2] (configuration not stated)
not listed: [5] | [14] | [18] | [19]
inactive: all other assays above

Nc1ccc(S(=O)(=O)Nc2ccccn2)cc1
not listed: [5] | [9] | [11] | [14]
inactive: all other assays above

CC(C)(c1ccc(Oc2ccc3c(c2)C(=O)OC3=O)cc1)c1ccc(Oc2ccc3c(c2)C(=O)OC3=O)cc1
not listed: [1] | [5] | [14] | [18] | [19]
inactive: all other assays above

CCC1COC(=O)O1 (configuration not stated)
not listed: [1] | [15]
inactive: all other assays above

CC(=O)OC(C(=O)c1ccccc1)c1ccccc1 (configuration not stated)
not listed: [3] | [5] | [11] | [16]
inactive: all other assays above

COC(=O)CCC(=O)O
not listed: [1] | [3] | [18] | [19]
inactive: all other assays above

Cc1ccc2c(c1)c1c3n2CCNC3CCC1 (configuration not stated)
not listed: [1] | [2] | [3] | [15] | [16]
inactive: all other assays above
